PubChem BioAssay (NCATS)
Records with an inconclusive call do not appear. A call without a number means that no potency is given here. Active and inactive are the calls of the source. Calls follow the shape of the dose curve; as a rule, active = well fitted inhibition curve with a large enough effect; inconclusive = small, poorly fitted or top-dose-only effect; inactive = flat fitted curve, though single readings scatter.

Each compound was assayed against Calcium and integrin-binding protein 1 (Homo sapiens) (UniProt Q99828) (assay: Primary qHTS for Identification of Calcium Integrin Binding Protein 1 (CIB1) Competitor (AID 1508620;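 also: GST tagged CIB1 binding a fluorescein labelled alphaIIb integrin peptide tracer; top concentration of the series differs between compounds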)). Conditions: CIB1-GST / FITC-alphaIIb peptide fluorescence polarization; series mostly up to 114 µM.
Sequence of Calcium and integrin-binding protein 1 (Homo sapiens) (Q99828 whole entry, looked up): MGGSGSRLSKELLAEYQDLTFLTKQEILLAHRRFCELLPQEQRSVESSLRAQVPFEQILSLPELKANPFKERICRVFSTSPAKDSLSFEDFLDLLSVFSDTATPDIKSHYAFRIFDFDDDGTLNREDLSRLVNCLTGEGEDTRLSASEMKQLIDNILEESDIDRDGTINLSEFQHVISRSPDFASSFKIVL
Summary of the method: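 Fluorescence polarization competition: CIB1-GST (1 uM final) preincubated with compound 15 min at room temperature, then FITC-labeled alphaIIb peptide (100 nM final) added for another 15 min. Polarization read at Ex 480/Em 540.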

| Structure (SMILES) | Potency |
| --- | --- |
| NC(=O)N1CCN(c2nc(-c3ccc(Br)cc3)cs2)CC1 | inactive |
| Cc1nc(-c2ccc([S+](=O)([O-])N3CCN([S+](=O)([O-])c4c(F)cccc4F)CC3)s2)cs1 | inactive |
| CCOC(=O)c1c(/C=N/Nc2ccccc2)c2sc(C)cc2n1C | inactive |
| COc1ccc(C(=O)Nc2ccc(-c3nc4ccccc4[nH]3)cc2)cc1OC | inactive |
| CC(C)c1ccccc1-c1nc(NCc2ccc(-c3cccnc3)cc2)c2ccccc2n1 | inactive |
| COc1cc2nc(N3CCN(C)CC3)nc(NCCN(C)C)c2cc1OC | inactive |
| Cc1cnc(NC(=O)c2ccc(-c3cccc([N+](=O)[O-])c3)o2)s1 | inactive |
| O=C1CCCC2=C1C(c1[nH]ncc1Cl)N=C(Nc1nc3ccccc3s1)N2 (stereo not given) | inactive |
| Cc1cc(C)nc(NC(=C(C#N)C#N)N2CCN(c3cccc(C(F)(F)F)c3)CC2)c1 | inactive |
| Cc1ccnc(C(=S)N2CCN(c3cccc(C(F)(F)F)c3)CC2)c1 | inactive |
| CC1=C(C(=O)NCc2ccccc2)C(c2ccccc2Br)N=C(Nc2nc3ccccc3o2)N1 (stereo not given) | inactive |
| O=C(Nc1cncc(-c2cccnc2)c1)c1cccs1 | inactive |
| O=C(O)c1sc2c(c1-c1nc3ccccc3s1)CCNC2 | inactive |
| FC(F)(F)c1cc(-c2ccc(CNc3nc(-c4ccncc4)nc4ccccc34)cc2)ccn1 | inactive |
| N#Cc1cccnc1SC1=NS(=O)(=O)c2ccccc21 | inactive |
| CCOc1ccc(COc2ccc(-c3nc4ccccc4[nH]3)cc2)cc1 | inactive |
| COc1cc(O)c(C(CC(=O)N2CCCC(c3nc4ccccc4o3)C2)c2ccc3c(c2)OCO3)c(OC)c1 (stereo not given) | inactive |
| Nc1ccccc1C(=O)NCc1ccco1 | inactive |
| COc1ccccc1-c1csc(N2CCC(C(N)=O)CC2)n1 | inactive |
| Cc1ccc(OCCn2c(CCNC(=O)C3CCCC3)nc3ccccc32)cc1 | inactive |

| Structure (SMILES) | Potency |
| --- | --- |
| Cc1ccc(NC(=O)CSc2nnc(-c3cccc([S+](=O)([O-])N4CCCC4)c3)n2-c2ccccc2)cc1 | inactive |
| COc1ccc(CNc2ccc(S(=O)(=O)Nc3nccs3)cc2)c(O)c1 | inactive |
| CCOC(=O)c1ccc(-n2cccc2/C=C2\NC(=O)NC2=O)cc1 | inactive |
| CCn1c2cc(C)sc2c2cnn(Cc3ccccc3F)c(=O)c21 | inactive |
| O=C(O)c1ccc(O)c2ncc(N3CCCN(CCc4ccncc4)CC3)cc12 | inactive |
| Cc1ccc(-c2nc(NCC(=O)Nc3cccc(C(=O)O)c3)c3ccccc3n2)cc1 | inactive |
| Cc1cc(C)n2ncc(C(=O)Nc3ccccc3Sc3ccccc3)c2n1 | inactive |
| Cc1ccc(-c2cnn(CC(=O)NCCc3ccccc3)c(=O)c2)cc1 | inactive |
| N#Cc1ncc(C(=O)OCC(=O)NC2C3CC4CC(C3)CC2C4)cn1 (stereo not given) | inactive |
| Cc1csc(CNc2ncnc3ccc(-c4ccc(C(C)O)o4)cc23)n1 (stereo not given) | inactive |
| O=C(/C=C/c1ccccc1)Nc1cccc(S(=O)(=O)Nc2ccccc2F)c1 | inactive |
| O=S(=O)(c1ccc2ccccc2c1)N1CCN(S(=O)(=O)c2c(F)cccc2F)CC1 | inactive |
| COCCNc1ccc(NC(=O)c2cccs2)cn1 | inactive |
| CC(C)CN1CC2=C(C1=O)C(c1ccccc1Cl)N=C(Nc1nc3ccccc3o1)N2 (stereo not given) | inactive |
| COc1ccc(-c2nc3ccc(Cl)cc3c(=O)n2Cc2ccccc2)cc1COc1ccc(NC(C)=O)cc1 | inactive |
| COc1cccc(C2=Nn3c(nnc3-c3ccccc3O)SC2)c1 | inactive |
| Cc1cc2c(s1)c(C=O)c(C(=O)NCc1ccccc1F)n2C | inactive |
| Cc1cc(C)nc(NCc2ccc(O)c3ncccc23)c1 | inactive |
| Cc1ccc(CSc2nnc(-c3cccc4ccccc34)o2)cc1 | inactive |
| Cc1ccc(C)c(SC2=NS(=O)(=O)c3ccccc32)c1 | inactive |
